This is an account of results in PubChem BioAssay AID431 (Sanford-Burnham Center for Chemical Genomics, 2006).

The campaign covered roughly 63,000 compounds. About 1,100 (1.7%) were called active. The sample holds actives, similar compounds and a random draw of the others, so the mix is not that of the screen.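 Rule for the calls: active = compounds whose percent cytotoxicity in the single-dose primary screen, scaled between solvent and toxic-drug controls, exceeds 50; inactive = the rest.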 Results with a measured potency or affinity are listed apart.

A short description of the experiment: viability loss of HPDE-C7K cells – cell-based, fluorescence, HTS, primary screen (AID 431).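 Note: 0% = DMSO solvent wells and 100% = doxorubicin-treated wells.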 The following applies: HPDE-C7K KRASV12 cells, Alamar Blue viability, 48 h; at 10 µM; stronger effect = higher value.
Consider `CCCC(C(=O)NCc1ccc(OC)cc1)N(Cc1ccco1)C(=O)c1snc(C(N)=O)c1N` (configuration not stated), for which the cytotoxicity is -4% (inactive).

Consider `COc1ccc(-c2cc(=O)[nH]c(NCc3ccccc3)n2)cc1`, for which the cytotoxicity was 7.1% (inactive).

As to `CCOC(=O)C(C)Oc1cccc2c(=O)n(CC(=O)NCc3ccc4c(c3)OCO4)ccc12` (configuration not stated), the cytotoxicity is 38.8% (inactive).

In the case of `Cc1c(NC(=O)NC(=O)c2ccc(F)cc2)c(=O)n(-c2ccccc2)n1C`, the cytotoxicity is -11.2% (inactive).

Consider `O=C(CSCc1ccco1)c1cccs1`, for which the cytotoxicity is -15.8% (inactive).

For `COc1cccc(C2=Nn3c(nnc3-c3ccccc3O)SC2)c1`, the cytotoxicity is -11.6% (inactive).

For `N#Cc1ccsc1NC(=O)CSc1ncn[nH]1`, the cytotoxicity is -18.4% (inactive).

In the case of `CC1(C)CC(n2c(NCCO)nc3c(c2=O)C2(CCCC2)Cc2ccccc2-3)CCO1` (configuration not stated), the cytotoxicity was 64.4% (active).

Regarding `CN(C)c1ccc(C2CC(=O)NC3=C2C(=O)CC(C)(C)C3)cc1` (configuration not stated), the cytotoxicity was -6.4% (inactive).

In the case of `FC(F)(F)c1cc(-c2ccco2)nc(-n2nnc3ccccc32)n1`, the cytotoxicity was 3.9% (inactive).

Take `COc1cccc(-n2nnnc2SCC(=O)c2cc(OC)ccc2OC)c1`: the cytotoxicity is -8.2% (inactive).

Take `CC(=O)c1cc2c(cc1NS(=O)(=O)c1ccc3c(c1)OCCO3)OCO2`: the cytotoxicity is 37.2% (inactive).

In the case of `N#Cc1nc(-c2ccc(OCc3ccccc3)cc2)oc1NCCN1CCOCC1`, the cytotoxicity was 12.8% (inactive).

Consider `Cc1nonc1NC(=O)Nc1cccnc1`, for which the cytotoxicity was 5.4% (inactive).

For `COc1cc(S(=O)(=O)N2CCC(N3CCCCC3)CC2)ccc1-n1cnnn1`, the cytotoxicity is 12.7% (inactive).

Consider `CC1CCN(c2nc3c(c(=O)n(C)c(=O)n3C)n2CCSc2nc3ccccc3s2)CC1`, for which the cytotoxicity is -22% (inactive).

With `Cc1cc(C)nc(N2CCC(C(=O)NC3CCCCCC3)CC2)n1`, the cytotoxicity is -1.8% (inactive).

For the molecule `O=C(C1CCCN(S(=O)(=O)c2ccc(Br)s2)C1)N1CCCCCC1` (configuration not stated), the cytotoxicity was -15.2% (inactive).

In the case of `CCOC(=O)c1csc(NC(=O)c2ccccc2)n1`, the cytotoxicity is -0.2% (inactive).

As for `CCC(Sc1nc(=O)cc(N)n1CCc1ccccc1)C(=O)Nc1cc(C)on1` (configuration not stated), the cytotoxicity is -10.3% (inactive).

As to `CCc1ccc(Cn2nnc(C(=O)Nc3cccc(C)c3)c2N)cc1`, the cytotoxicity was -0.7% (inactive).

In the case of `O=C(/C=N\O)NCCCNCc1ccccc1`, the cytotoxicity is 11% (inactive).

`O=C(O)c1oc2ccccc2c1-n1cccc1`: the cytotoxicity is 7.2% (inactive).

With `Cc1ccc(C(c2nnnn2Cc2cccs2)N2CCN(C(=O)c3ccco3)CC2)cc1` (configuration not stated), the cytotoxicity is 2% (inactive).

`O=C(Oc1ccc2c(c1)OCO2)c1cccs1`: the cytotoxicity is -6% (inactive).

`COc1cc(C2C3C(=O)N(c4ccccc4)C(=O)C3ON2c2ccccc2)ccc1O` (configuration not stated): the cytotoxicity was 3.7% (inactive).

For `CCn1c(=O)c(C(=O)NCCCO)c(O)c2ccccc21`, the cytotoxicity was 70.7% (active).

As for `O=C(NC1CCCCC1)N1CCC(n2c(=O)[nH]c3ccccc32)CC1`, the cytotoxicity was -0.1% (inactive).

For the molecule `Clc1ccc2oc(-c3ccccc3)nc2c1`, the cytotoxicity is 3.5% (inactive).

Regarding `CCOc1ccc(NC(=O)CCS(=O)(=O)c2ccc3c(c2)CCCN3C(C)=O)cc1`, the cytotoxicity was -19.8% (inactive).

Take `CCN(CC)S(=O)(=O)c1ccc(N2CCCC2)c(C(=O)OCC(=O)/C(C#N)=C(\C)N)c1`: the cytotoxicity was 10.5% (inactive).

Regarding `Cc1ccc(S(=O)(=O)c2c(N)n(/N=C/c3ccco3)c3nc4ccccc4nc23)cc1C`, the cytotoxicity was 8.5% (inactive).

In the case of `O=S(=O)(NCCSc1nnc(-c2ccco2)n1-c1ccccc1)c1ccccc1`, the cytotoxicity is -7.3% (inactive).

Turning to `Clc1ccc(COn2nnc3ccccc32)c(Cl)c1`, the cytotoxicity was 0.9% (inactive).

As for `COC(=O)CSC1=C(C#N)C(c2ccccc2)CC(=O)N1` (configuration not stated), the cytotoxicity is -15.7% (inactive).

In the case of `CC(=O)NCc1nc2ccccc2n1Cc1ccccc1C`, the cytotoxicity is -2.6% (inactive).

Regarding `CCN(CC)c1ccc2c(C)c(-c3ccc(N)cc3)c(=O)oc2c1`, the cytotoxicity is 82.1% (active).

With `CCNC(=O)N1C(=O)C2(OCCO2)c2ccccc21`, the cytotoxicity was -11.6% (inactive).

Regarding `O=C(c1ccc2ccccc2c1)N1CCN(c2ccccc2)CC1`, the cytotoxicity is -11.6% (inactive).

As for `O=C(NC1CCCCC1)c1sc(=S)n2c1[nH]c(=O)c1ccccc12`, the cytotoxicity was 77.2% (active).

Regarding `N#CCCN1CCN(S(=O)(=O)c2ccc(S(=O)(=O)N3CCCCCC3)cc2)CC1`, the cytotoxicity was 0.7% (inactive).

Take `Cn1c(N2CCC(C(N)=O)CC2)nc2c1c(=O)n(Cc1ccc(Cl)cc1)c(=O)n2C`: the cytotoxicity was 16.9% (inactive).

Regarding `c1coc(-c2nn3c(-c4ccco4)nnc3s2)c1`, the cytotoxicity was -16.1% (inactive).

Turning to `O=C(COc1ccccc1)NCCSc1ccccc1`, the cytotoxicity was 0% (inactive).

`COC(=O)C(NC(=O)c1ccccc1)=C(C)C`: the cytotoxicity is -16.9% (inactive).

As for `Cc1cccc(NC(=O)CSc2nnc(-c3ccccc3)n2N)c1`, the cytotoxicity is 1% (inactive).

In the case of `CN(C)CC(=O)Nc1cc(C(F)(F)F)ccc1Cl`, the cytotoxicity was -7.9% (inactive).

As for `COc1ccc(OC)c(NS(=O)(=O)c2ccc(N3CCCC3=O)cc2)c1`, the cytotoxicity was 79.5% (active).

`COc1ccccc1-c1nnc(SCC(=O)Nc2c(Cl)cccc2Cl)o1`: the cytotoxicity is -1% (inactive).

Take `CCOc1ccc(N2C(=O)c3ccc(C(=O)OCc4c(C)noc4C)cc3C2=O)cc1`: the cytotoxicity is -4.2% (inactive).

Turning to `CCS(=O)(=O)CCSc1nc2ccccc2s1`, the cytotoxicity was -6% (inactive).

Regarding `Cc1c(C(=O)OCC(C)C)[nH]c2c1C(=O)CC(c1ccco1)C2` (configuration not stated), the cytotoxicity was 66.2% (active).

Take `CCOC(=O)c1c(C)oc2c1c1c(c3ccccc32)OCN(Cc2cccnc2)C1`: the cytotoxicity is 29.9% (inactive).

Turning to `COC(=O)Nc1nc2ccc(C(=O)c3ccccc3)cc2[nH]1`, the cytotoxicity was 67.2% (active).

`CCCCN(CCCC)S(=O)(=O)c1ccc(C(=O)Nc2nnc(CSC)o2)cc1`: the cytotoxicity was 70.1% (active).

For the molecule `Cc1ccc2c(c1)cc(CN(CCc1ccccc1)C(=O)N1CCOCC1)c1nnnn12`, the cytotoxicity is -24.7% (inactive).

As for `COC(=O)c1[nH]c2c(c1C)C(=O)CC(c1cccs1)C2` (configuration not stated), the cytotoxicity was 75.6% (active).

Consider `CCCS(=O)(=O)N1CCCC(C(=O)NCc2ccc3c(c2)OCO3)C1` (configuration not stated), for which the cytotoxicity is -6.2% (inactive).

For the molecule `CNc1oc(Cc2cccc3ccccc23)nc1C#N`, the cytotoxicity is 14.7% (inactive).

For `CCOC(=O)CSC1=C(C#N)C(c2ccc3c(c2)OCO3)CC(=O)N1` (configuration not stated), the cytotoxicity is 27.9% (inactive).

With `Cc1nn(-c2ccccc2)c(C)c1C(=O)OC/C(O)=C(\C#N)c1nc2ccccc2[nH]1`, the cytotoxicity is 13% (inactive).

Regarding `O=C1NC(c2ccccc2)(C(F)(F)F)SC2=NCCCN12` (configuration not stated), the cytotoxicity was 6.7% (inactive).

For `COc1ccc(CN(CCCN2CCOCC2)C(=O)Nc2ccccc2)cc1OC`, the cytotoxicity is 13.2% (inactive).

Consider `CCOC(=O)C1CCN(c2ncnc3c2cnn3-c2ccccc2)CC1`, for which the cytotoxicity was 2.3% (inactive).

On to `O=C(Nc1nc(-c2ccc3c(c2)OCO3)cs1)C1CC1`, for which the cytotoxicity is -0.9% (inactive).

`CN(c1ccccc1C(=O)NCc1ccco1)S(C)(=O)=O`: the cytotoxicity is 3.4% (inactive).

On to `COC(=O)c1sccc1NC(=O)CN1CCN(c2ccc(F)cc2)CC1`, for which the cytotoxicity was 10.5% (inactive).

With `COc1ccccc1C(=O)Oc1cc(N)n(S(=O)(=O)c2ccc(C)cc2)n1`, the cytotoxicity is -5.5% (inactive).

Take `O=C1c2ccccc2NC(c2ccc(F)cc2)N1Cc1ccco1` (configuration not stated): the cytotoxicity was 2.1% (inactive).

On to `C/C(CC1(O)/C(=N/O)CCc2nonc21)=N\O` (configuration not stated), for which the cytotoxicity was -0.9% (inactive).

Regarding `COc1ccc(N(CC(=O)Nc2ccc(C)cn2)S(=O)(=O)c2c(C)noc2C)cc1`, the cytotoxicity is -11.9% (inactive).

On to `CC(C)n1c(C(=O)OCC(=O)NCc2ccc3c(c2)OCO3)cc2sccc21`, for which the cytotoxicity is 22.7% (inactive).

Turning to `CCCC(=O)NC(c1ccco1)c1cc(Cl)c2cccnc2c1O` (configuration not stated), the cytotoxicity is 59.2% (active).

For the molecule `CC(C)(C)Cc1nc(-c2ccccn2)no1`, the cytotoxicity was -9.1% (inactive).

`COC(=O)C1=C(C)N(c2ccc(Cl)c(Cl)c2)C(=O)C1`: the cytotoxicity is 79% (active).

On to `Cc1cc(=S)n(-c2ccccc2)n1C`, for which the cytotoxicity is -7.8% (inactive).

Regarding `CC(C)(C)NC(=O)c1ccc2nccnc2c1`, the cytotoxicity was 12.3% (inactive).

Take `COc1ccc(-c2onc3ccc(Cl)cc23)cc1OC`: the cytotoxicity is 4.4% (inactive).

In the case of `CCC(c1nnnn1C1CCCCC1)N(Cc1ccco1)Cc1cc2ccc(OC)cc2[nH]c1=O` (configuration not stated), the cytotoxicity was 64.5% (active).

Turning to `Cc1cc(C)c2c(=O)n(CC(=O)NCCCN3CCN(c4ccccc4F)CC3)sc2n1`, the cytotoxicity was 82.2% (active).

Turning to `O=C(O)c1ccc2cccc(Cl)c2c1O`, the cytotoxicity was 24.3% (inactive).

As to `COCCSc1nnc(NC(=O)CSCc2ccccc2)s1`, the cytotoxicity was 16.5% (inactive).

`S=c1[nH]nc(Cc2c[nH]c3ccccc23)o1`: the cytotoxicity was 1.2% (inactive).

As to `CCc1ccc2[nH]c(=O)c(CN(CCO)C(=O)NCc3ccccc3)cc2c1`, the cytotoxicity is -4.1% (inactive).

`COC(=O)c1ccc(C(=S)N2CCOCC2)cc1`: the cytotoxicity was -0.4% (inactive).

`CCc1c(C)c(C#N)c2nc3ccccc3n2c1N(C)C`: the cytotoxicity is 10.9% (inactive).

For `O=C(Nc1ccc2c(c1)nc1n2CCN(C2CCCCC2)C1)c1ccco1`, the cytotoxicity is -30.2% (inactive).

Take `CCOc1ccc(NS(=O)(=O)c2ccc(SC)cc2)cc1`: the cytotoxicity was 8.6% (inactive).

As for `CN=CC1=C(O)c2ccccc2C1=O`, the cytotoxicity is -1.7% (inactive).

In the case of `NC(=O)C1CCN(C(=O)CN(c2cccc(C(F)(F)F)c2)S(=O)(=O)c2ccccc2)CC1`, the cytotoxicity is -1.4% (inactive).

For `CCn1c(SCC(=O)N2CCCC2)nc2c1c(=O)n(C)c(=O)n2C`, the cytotoxicity is -12.3% (inactive).

Take `Clc1ccc(-c2noc(CN3CCCC3)n2)cc1`: the cytotoxicity is -4.3% (inactive).

As to `NS(=O)(=O)c1ccc(S(=O)(=O)N(Cc2ccccc2F)CC2CCCO2)cc1` (configuration not stated), the cytotoxicity is 4% (inactive).

As for `CCn1c(Cc2ccc(OC)cc2)nnc1SCC(=O)Nc1nc2ccccc2s1`, the cytotoxicity was -6.3% (inactive).

Take `Cn1ccnc1Sc1nnnn1-c1ccccc1`: the cytotoxicity is -9.8% (inactive).

Turning to `CCOC(=O)c1ccc(NC(=O)CCC(=O)OC)cc1`, the cytotoxicity is 0% (inactive).

Regarding `O=c1c2ccccc2nc(-c2ccccc2)n1CCCn1ccnc1`, the cytotoxicity was -22.7% (inactive).
